Reference: PubChem BioAssay (EPA / NIEHS)
Results filed as inconclusive are left out. The source made the active and inactive calls. How the source made its calls: active means hit-call score of the fitted dose curve at least 0.9, where 1 is the maximum; inconclusive means response in the unintended direction; inactive means score below 0.9.

These compounds were tested against Estrogen-related receptor gamma (Homo sapiens) (UniProt P62508) (assay: ATG_ERRg_TRANS: Attagene TRANS-FACTORIAL HepG2 Assay for human Estrogen-Related Receptor gamma (ERRg) (AID 2282977;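 further: hits increase reporter signal over DMSO so potencies reflect activators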)). Conditions: HepG2 Attagene TRANS reporter, ERRg transactivation.
Estrogen-related receptor gamma (Homo sapiens), sequence (P62508 whole entry, looked up, the tested form may be a part): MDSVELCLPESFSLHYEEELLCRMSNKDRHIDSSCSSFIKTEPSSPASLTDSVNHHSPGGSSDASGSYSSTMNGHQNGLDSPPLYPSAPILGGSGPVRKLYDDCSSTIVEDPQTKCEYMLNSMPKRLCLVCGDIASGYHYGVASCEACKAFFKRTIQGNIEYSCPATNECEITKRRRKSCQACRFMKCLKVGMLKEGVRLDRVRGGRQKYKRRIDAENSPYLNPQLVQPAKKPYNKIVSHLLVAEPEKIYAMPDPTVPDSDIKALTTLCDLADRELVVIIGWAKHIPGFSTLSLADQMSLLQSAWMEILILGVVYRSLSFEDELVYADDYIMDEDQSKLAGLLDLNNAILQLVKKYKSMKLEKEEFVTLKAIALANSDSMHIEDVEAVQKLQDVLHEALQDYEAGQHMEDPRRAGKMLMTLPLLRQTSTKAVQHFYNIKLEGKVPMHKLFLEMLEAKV
How it was run: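 HepG2 cells transiently transfected with multiplexed GAL4-UAS reporter units and chimeric NR-Gal4 constructs were exposed to test chemicals for 24 h. Reporter mRNA was measured by RT-PCR, 6-FAM primer extension, HpaI digestion and capillary electrophoresis; gain-of-signal versus DMSO.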

| SMILES | outcome |
| --- | --- |
| CN1CN(C)CN(C)C1 | inactive |
| Cc1ccc2c(c1)OCC(=O)CO2 | inactive |
| CSc1ccc(O)cc1C | inactive |
| CCC(=O)OC(C)c1ccccc1 (stereo not given) | inactive |
| CCCCCCCCCCCCCCCCC | inactive |
| FC(F)(F)C(F)(F)C(F)(F)CC1CO1 (stereo not given) | inactive |
| CCCCCCCC/C=C\CCCCCCCC(=O)OCC(O)CO (stereo not given) | inactive |
| C=C(C)CCCC | inactive |
| OCCCC(F)(F)C(F)(F)C(F)(F)C(F)(F)C(F)(F)C(F)(F)C(F)(F)C(F)(F)F | inactive |
| CNS(=O)(=O)C(F)(F)C(F)(F)C(F)(F)C(F)(F)C(F)(F)C(F)(F)C(F)(F)C(F)(F)F | inactive |
| CCOC(C=C(C)CCC=C(C)C)OCC | inactive |
| CCCCCCCC/C=C\CCCCCCCC(=O)N(C)CC(=O)O | inactive |
| O=C(O)CCC(F)(F)C(F)(F)C(F)(F)F | inactive |
| CC(C)CC=C(C=O)c1ccccc1 | inactive |
| OCC(O)CC(F)(F)C(F)(F)C(F)(F)C(F)(F)C(F)(F)C(F)(F)C(F)(F)C(F)(F)F (stereo not given) | inactive |
| CCOC(=O)CCC(C)=O | inactive |
| CCC(C)CO (stereo not given) | inactive |
| NC(=O)C(F)(F)C(F)(F)C(F)(F)F | inactive |
| OCCCCl | inactive |
| Nc1c(Br)cc([N+](=O)[O-])cc1Br | inactive |
| Cc1ccc([N+](=O)[O-])c(C)c1 | inactive |
| Oc1ccc2c(c1)CCC2 | inactive |
| CCOC(=O)CC(=O)C(F)(F)C(F)(F)F | inactive |
| C=CC(=O)OCC(F)(F)C(F)(F)C(F)(F)COC(=O)C=C | inactive |
| CO[Si](C)(CCC(F)(F)C(F)(F)C(F)(F)C(F)(F)C(F)(F)C(F)(F)F)OC | inactive |
| O=S(=O)(OCC(F)(F)F)C(F)(F)C(F)(F)C(F)(F)C(F)(F)F | inactive |
| O=C(O)C(F)(F)C(F)(F)C(F)(F)OC(F)(F)F | inactive |
| CCOC(=O)C1CC(=O)C(=C(O)C2CC2)C(=O)C1 (stereo not given) | inactive |
| Cc1ccc(O)c(-n2nc3ccccc3n2)c1 | inactive |

These compounds were tested against Glucocorticoid receptor (Homo sapiens) (UniProt P04150) (assay: ATG_GR_TRANS: Attagene TRANS-FACTORIAL HepG2 Assay for human Glucocorticoid Receptor (GR) (AID 2282978;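 further: activators score as hits since higher reporter transcript over DMSO is fitted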)). Conditions: HepG2 Attagene TRANS GR reporter, mRNA transcription.
Glucocorticoid receptor (Homo sapiens), sequence (P04150 whole entry, looked up, the tested form may be a part): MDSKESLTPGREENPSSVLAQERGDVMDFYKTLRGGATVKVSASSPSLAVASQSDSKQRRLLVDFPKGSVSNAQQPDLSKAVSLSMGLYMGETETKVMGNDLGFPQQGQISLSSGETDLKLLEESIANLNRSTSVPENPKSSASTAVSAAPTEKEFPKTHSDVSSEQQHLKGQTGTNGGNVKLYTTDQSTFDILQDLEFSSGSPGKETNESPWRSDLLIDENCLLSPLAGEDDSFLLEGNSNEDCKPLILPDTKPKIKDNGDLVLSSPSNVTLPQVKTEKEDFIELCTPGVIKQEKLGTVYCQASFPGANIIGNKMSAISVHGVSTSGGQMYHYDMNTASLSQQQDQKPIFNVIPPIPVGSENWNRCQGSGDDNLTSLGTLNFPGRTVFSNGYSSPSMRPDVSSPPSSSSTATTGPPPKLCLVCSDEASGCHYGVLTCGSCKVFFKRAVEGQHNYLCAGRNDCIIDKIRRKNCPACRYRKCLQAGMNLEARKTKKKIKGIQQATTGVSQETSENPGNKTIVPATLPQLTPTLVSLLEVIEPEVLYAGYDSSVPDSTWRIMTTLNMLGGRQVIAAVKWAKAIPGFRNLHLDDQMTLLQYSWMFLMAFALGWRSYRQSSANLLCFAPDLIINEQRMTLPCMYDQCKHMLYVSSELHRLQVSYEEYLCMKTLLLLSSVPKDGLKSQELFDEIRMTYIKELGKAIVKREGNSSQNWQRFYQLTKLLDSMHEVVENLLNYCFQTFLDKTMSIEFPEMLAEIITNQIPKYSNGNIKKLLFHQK
How it was run: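 Exogenous NR-GAL4 fusion activity was assessed through induced GAL4-UAS reporter transcripts in transfected human HepG2 cells, quantified after 24 h by RT-PCR and fluorescent capillary electrophoresis with DMSO as baseline.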

| SMILES | outcome |
| --- | --- |
| C=CC(=O)OCC(F)(F)C(F)(F)C(F)(F)C(F)(F)C(F)(F)C(F)(F)C(F)(F)C(F)F | inactive |
| C[Si](Cl)(Cl)CCC(F)(F)C(F)(F)C(F)(F)C(F)(F)C(F)(F)C(F)(F)F | inactive |
| CSc1ccc(O)cc1C | inactive |
| FC(F)(F)C(F)(F)C(F)(F)CC1CO1 (stereo not given) | inactive |
| CCCCCCCC/C=C\CCCCCCCC(=O)OCC(O)CO (stereo not given) | inactive |
| O=C1c2ccccc2C(=O)c2c(Cl)cccc21 | inactive |
| O=C(Cl)C(F)(F)C(F)(F)C(F)(F)C(F)(F)C(F)(F)C(F)(F)F | inactive |
| CCC(C)CO (stereo not given) | inactive |
| NC(=O)C(F)(F)C(F)(F)C(F)(F)F | inactive |
| CCCCCCCCCCCCCC[P+](CCCC)(CCCC)CCCC | inactive |
| CCOC(=O)CC(=O)C(F)(F)C(F)(F)F | inactive |
| CN(C)C(C)(C)CO | inactive |
| O=S(=O)(OCC(F)(F)F)C(F)(F)C(F)(F)C(F)(F)C(F)(F)F | inactive |
| O=C(O)C(F)(F)C(F)(F)C(F)(F)OC(F)(F)F | inactive |
| CCCCOC(=O)C(C)O (stereo not given) | inactive |
| CCN(CC)c1ccc(N=Nc2ccccc2)cc1 | inactive |

These compounds were tested against Bile acid receptor (Homo sapiens) (UniProt Q96RI1) (assay: ATG_FXR_TRANS: Attagene TRANS-FACTORIAL HepG2 Assay for Farnesoid X Receptor (FXR) (AID 2282979;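 further: hits raise reporter mRNA above DMSO so AC50 marks FXR activation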)). Conditions: HepG2 Attagene TRANS FXR-GAL4 reporter transcription.
Bile acid receptor (Homo sapiens), sequence (Q96RI1 whole entry, looked up, the tested form may be a part): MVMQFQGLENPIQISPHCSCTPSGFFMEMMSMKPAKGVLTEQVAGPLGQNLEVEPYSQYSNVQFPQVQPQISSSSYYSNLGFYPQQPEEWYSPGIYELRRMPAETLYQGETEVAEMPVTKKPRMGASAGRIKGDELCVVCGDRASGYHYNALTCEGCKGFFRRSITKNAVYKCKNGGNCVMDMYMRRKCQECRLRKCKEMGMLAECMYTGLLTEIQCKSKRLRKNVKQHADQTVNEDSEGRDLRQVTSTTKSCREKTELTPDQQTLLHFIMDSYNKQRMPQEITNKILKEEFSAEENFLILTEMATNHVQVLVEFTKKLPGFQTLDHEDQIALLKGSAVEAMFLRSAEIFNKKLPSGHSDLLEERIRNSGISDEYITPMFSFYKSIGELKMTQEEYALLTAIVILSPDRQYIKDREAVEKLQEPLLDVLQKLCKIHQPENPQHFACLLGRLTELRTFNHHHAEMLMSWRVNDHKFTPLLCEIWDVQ
How it was run: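 Transient transfection of HepG2 with multiplexed GAL4-UAS reporter units; exogenous FXR-GAL4 chimera. Dose 24 h → TriZol RNA → oligo(dT) RT → PCR, 6-FAM primer extension, HpaI cut → CE. Gain vs DMSO.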

| SMILES | outcome |
| --- | --- |
| CN1CN(C)CN(C)C1 | inactive |
| Cc1ccc2c(c1)OCC(=O)CO2 | inactive |
| C=CC(=O)OCC(F)(F)C(F)(F)C(F)(F)C(F)(F)C(F)(F)C(F)(F)C(F)(F)C(F)F | inactive |
| C[Si](Cl)(Cl)CCC(F)(F)C(F)(F)C(F)(F)C(F)(F)C(F)(F)C(F)(F)F | inactive |
| CSc1ccc(O)cc1C | inactive |
| CCC(=O)OC(C)c1ccccc1 (stereo not given) | inactive |
| CCCCCCCCCCCCCCCCC | inactive |
| FC(F)(F)C(F)(F)C(F)(F)CC1CO1 (stereo not given) | inactive |
| CCCCCCCC/C=C\CCCCCCCC(=O)OCC(O)CO (stereo not given) | inactive |
| C=C(C)CCCC | inactive |
| OCCCC(F)(F)C(F)(F)C(F)(F)C(F)(F)C(F)(F)C(F)(F)C(F)(F)C(F)(F)F | inactive |
| CNS(=O)(=O)C(F)(F)C(F)(F)C(F)(F)C(F)(F)C(F)(F)C(F)(F)C(F)(F)C(F)(F)F | inactive |
| CCCCCCCC/C=C\CCCCCCCC(=O)N(C)CC(=O)O | inactive |
| O=C1c2ccccc2C(=O)c2c(Cl)cccc21 | inactive |
| O=C(O)CCC(F)(F)C(F)(F)C(F)(F)F | inactive |
| CC(C)CC=C(C=O)c1ccccc1 | inactive |
| O=C(Cl)C(F)(F)C(F)(F)C(F)(F)C(F)(F)C(F)(F)C(F)(F)F | inactive |
| OCC(O)CC(F)(F)C(F)(F)C(F)(F)C(F)(F)C(F)(F)C(F)(F)C(F)(F)C(F)(F)F (stereo not given) | inactive |

| SMILES | outcome |
| --- | --- |
| CCOC(=O)CCC(C)=O | inactive |
| CCC(C)CO (stereo not given) | inactive |
| NC(=O)C(F)(F)C(F)(F)C(F)(F)F | inactive |
| Nc1c(Br)cc([N+](=O)[O-])cc1Br | inactive |
| CCCCCCCCCCCCCC[P+](CCCC)(CCCC)CCCC | inactive |
| Cc1ccc([N+](=O)[O-])c(C)c1 | inactive |
| Oc1ccc2c(c1)CCC2 | inactive |
| CCOC(=O)CC(=O)C(F)(F)C(F)(F)F | inactive |
| CN(C)C(C)(C)CO | inactive |
| C=CC(=O)OCC(F)(F)C(F)(F)C(F)(F)COC(=O)C=C | inactive |
| CO[Si](C)(CCC(F)(F)C(F)(F)C(F)(F)C(F)(F)C(F)(F)C(F)(F)F)OC | inactive |
| O=S(=O)(OCC(F)(F)F)C(F)(F)C(F)(F)C(F)(F)C(F)(F)F | inactive |
| O=C(O)C(F)(F)C(F)(F)C(F)(F)OC(F)(F)F | inactive |
| CCOC(=O)C1CC(=O)C(=C(O)C2CC2)C(=O)C1 (stereo not given) | inactive |
| Cc1ccc(O)c(-n2nc3ccccc3n2)c1 | inactive |
| CCCCOC(=O)C(C)O (stereo not given) | inactive |
| CCN(CC)c1ccc(N=Nc2ccccc2)cc1 | inactive |
